In PubChem BioAssay AID2417 (National Center for Advancing Translational Sciences (NCATS), 2010):
In all, about 140,000 compounds went through this assay and about 4,300 (3.1%) were called active. About 21% were inconclusive and are not listed. The list comes from a sample in which actives are over-represented; it also holds similar structures and randomly drawn compounds. Unmarked numbers belong to inactive results.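 How the source made its calls: active means readout at or below -70, meaning at least 70% loss of cells showing the perinucleolar compartment, a nuclear body marking cancer cells; inconclusive means readout between -30 and a set limit; inactive means the rest.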

Assay: High Content Assay for Compounds that inhibit the Assembly of the Perinucleolar Compartment;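 further: plate controls were DMSO wells for no effect and camptothecin positive control wells for full effect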
Details: PC3M PTB-GFP, PNC prevalence imaging, 16 h; at 10 µM; active compounds read low
Procedure, shortened: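 Compounds are pinned in duplicate onto adhered PC3M cells stably expressing GFP-tagged PTB and incubated 16 h at 37 C. Cells are then fixed, nuclei stained with Hoechst, and PNC-positive cells counted.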

| SMILES | activity change (PNC), negative = inhibition |
| --- | --- |
| Nc1nc(SCC(=O)NNc2c(Cl)cc(Cl)cc2Cl)n[nH]1 | 21.1% |
| O=C(NC1CCCC1)C(NS(=O)(=O)c1ccc(Br)s1)c1ccccc1 (stereo not drawn) | 48.1% |
| COc1ccc(-n2nnnc2-c2nc3ccccc3s2)cc1 | -8.45% |
| COc1ccc(C2=NOC(COC(=O)c3ccc4ccccc4n3)C2)cc1 (stereo not drawn) | -3.15% |
| COc1ccc(C(=O)N2CC3(C)CC2CC(C)(C)C3)cc1OC (stereo not drawn) | -104% (active) |
| Cc1cccc(NC(=O)CN2C(=O)CNC2=O)c1 | 48.7% |
| CSc1ccc(/C=C/C(=O)NC23CC4CC(CC(C4)C2)C3)cc1 | 11.8% |
| O=C(CCc1ccc(S(=O)(=O)N2CCOCC2)cc1)NN=C1CCCCCCC1 | -25.6% |
| COCCOC(=O)C1=C(C)N=c2s/c(=C\c3cccs3)c(=O)n2C1c1cccs1 (stereo not drawn) | -82.9% (active) |
| COc1cc(OC)cc(C(=O)NCC(=O)OCc2csc(-c3ccccc3)n2)c1 | 0.666% |
| CC(C)Nc1nc(N(c2ccccc2)c2ccccc2)nc(-n2ccnc2)n1 | -4.69% |
| O=C1OC(c2ccc(Cl)cc2)=N/C1=C\c1cccnc1 | 41.2% |
| COCC(C)n1c(SCc2ccc(C(=O)OC)o2)nc2ccccc2c1=O (stereo not drawn) | 1.64% |
| Cc1ccc(C)c(S(=O)(=O)n2cnc3ccccc32)c1 | -9% |
| CCCCNS(=O)(=O)c1ccc2nc(SCC(=O)Nc3cc(C)cc(C)c3)[nH]c2c1 | 35.2% |
| CCc1ccc(NC(=O)CSc2nc3ccccc3c(=O)n2CCN2CCOCC2)cc1 | -23.7% |
| C/C(Cc1ccccc1)=N\NC(=O)CNC(=O)c1cccc(Br)c1 | 19.9% |
| CC1(C)CC(=O)NC=C(c2ccccc2)C1 | 20.5% |
| CCOC(=O)c1ccc(NC(=O)CSc2nnc(COc3ccccc3OC)n2C)cc1 | -83.9% (active) |
| O=C(c1ccc(-n2cnnn2)cc1)N1CCN(C(c2ccccc2)c2ccccc2)CC1 | -100% (active) |
| CN(c1ccccc1)S(=O)(=O)c1ccc(Cl)c(C(=O)NCCc2c[nH]c3ccccc23)c1 | -83.7% (active) |
| CC(O)c1nc2ccccc2n1Cc1ccc([N+](=O)[O-])cc1 (stereo not drawn) | 9.78% |
| CCOC1CCCCC1NS(=O)(=O)c1ccc(Cl)cc1 (stereo not drawn) | 21.4% |
| CO/N=C/c1ccc(N2CCN(C(=O)c3cccc(Cl)c3)CC2)c([N+](=O)[O-])c1 | 77.9% |
| COc1ccc(C(CCNCc2ccccc2F)c2ccc(F)cc2)cc1 (stereo not drawn) | -83.9% (active) |

| SMILES | activity change (PNC), negative = inhibition |
| --- | --- |
| Cc1nc(-c2ccc(NC(=O)c3cccs3)cc2)cs1 | 20.4% |
| Cc1cc(C(F)(F)F)nn1-c1nc(-c2ccco2)cc(C(F)(F)F)n1 | -13% |
| COc1ccc(COC(=O)N/N=C(\C)CC(=O)Nc2ccc(Cl)cc2)cc1 | 20.7% |
| N#Cc1ccsc1NC(=O)CN1CCCCC1 | 8.2% |
| Cc1ccc(OCC(=O)N/N=C\c2ccco2)c(C)c1 | 54.4% |
| COc1ccccc1CNC(=O)CN1CCC(n2cnc3cc(F)ccc32)CC1 | 26.2% |
| Cc1cccc(OP(=O)(Nc2c(C)n(C)n(-c3ccccc3)c2=O)Oc2cccc(C)c2)c1 | -6.43% |
| O=c1cc(CN2CCN(S(=O)(=O)/C=C/c3ccccc3)CC2)c2ccc(O)cc2o1 | -11.6% |
| C=CCN(c1ccc(C(=O)Nc2cc(C)cc(C)c2)cc1)S(C)(=O)=O | 0% |
| O=C(c1cc(Cl)cc(Cl)c1)N1CCC(=O)N(C(COCc2ccccc2)Cc2ccccc2)CC1 (stereo not drawn) | 27.5% |
| COc1cc(OC)cc(C(=O)NC2CCN(C(=O)N3c4ccccc4Sc4ccccc43)CC2)c1 | -91% (active) |
| C[C@@H](O)c1nc2ccccc2n1N | -14.7% |
| O=C(Nc1ccc([N+](=O)[O-])cc1)C1(c2ccccc2)CCOCC1 | 5.8% |
| COc1cccc(NC(=O)Cn2cnc3sc(C)c(S(=O)(=O)N4CCN(C)CC4)c3c2=O)c1 | -100% (active) |
| CCCc1cc(-c2nc(-c3ccc(C)cc3)cs2)ccn1 | 10.4% |
| CCN(CC(=O)NC1CCS(=O)(=O)C1)S(=O)(=O)c1ccccc1 (stereo not drawn) | -23.3% |
| CCCc1nc2c([nH]1)C(c1cccnc1)C(C#N)=C(N)O2 (stereo not drawn) | 7.34% |
| O=C(Nc1ccccc1)c1ccc2nsnc2c1 | -106% (active) |
| CCc1ccc(-c2cc(C(=O)NN3CCN(C)CC3)c3ccccc3n2)cc1 | -5.44% |
| CCCSC(=S)NC1CCS(=O)(=O)C1 (stereo not drawn) | -6.42% |
| N/C(=N\c1nc2ccccc2o1)NC(=O)C(Cc1ccccc1)N1C(=O)c2ccccc2C1=O (stereo not drawn) | -100% (active) |
| Cc1ccc(Nc2cc(C)nc3c(C)ccc([N+](=O)[O-])c23)cc1 | 23% |
| COc1cc(/C=C/C(=O)N2c3ccccc3Sc3ccc(C(F)(F)F)cc32)cc(OC)c1OC | -24.5% |
| Cc1ccc(S(=O)(=O)N2CCC(C(=O)N[C@@H](C)C(=O)NCc3ccco3)CC2)cc1 | 61.1% |
| Cc1cc(C)c(C2C3=C(Nc4c2c(C)nn4-c2ccccn2)c2ccccc2C3=O)c(C)c1 (stereo not drawn) | -28.9% |

| SMILES | activity change (PNC), negative = inhibition |
| --- | --- |
| CC(=O)N1c2ccccc2N(Cc2ccc([N+](=O)[O-])cc2)C(=O)C1(C)C | 13.5% |
| CC(C)CC(COCc1ccc(Cl)cc1)N1CCN(C(=O)c2ccc(C(F)(F)F)cc2)CCC1=O (stereo not drawn) | 49.5% |
| COC(=O)C1=CN(C)C=C(C(=O)OC)C1c1ccc(Cl)cc1Cl | -80.4% (active) |
| COc1ccc(S(=O)(=O)NC(CC(=O)NCc2ccccc2OC)c2ccco2)cc1 (stereo not drawn) | 32.4% |
| CCOC(=O)CSC1=C(C#N)C(c2ccco2)C(C(=O)OCc2ccccc2)=C(C)N1 (stereo not drawn) | -21.7% |
| COc1ccccc1N1CCN(Cc2ccc(OC)c3ccccc23)CC1 | -100% (active) |
| C/C(CCC(=O)OC[C@H]1O[C@H](C#Cc2ccccc2)C=C[C@@H]1Oc1ccc(C)cc1)=N\OC[C@@H](O)[C@H]1O[C@@H]2OC(C)(C)O[C@@H]2[C@H]1O | 49% |
| CCOC(=O)c1cc2n(c1N)-c1ccccc1C2=O | 32% |
| COCCCNCCOCCOc1ccc(Cl)cc1Br | 40.2% |
| COCCn1c(=O)[nH]c2cc(C(=O)NCc3cccnc3)ccc2c1=O | -86.1% (active) |
| O=C(COc1ccc(Cl)cc1)NCCSc1ccccc1 | 8.59% |
| O=C(CN1CCN(c2ncc(C(F)(F)F)cc2Cl)CC1)Nc1ccc2c(c1)OCO2 | -86.4% (active) |
| Cc1csc(=Nc2ccccc2)n1CCO | -25.4% |
| O=C(NCCc1ccccc1)C1CCC(Cn2c(=O)c3ccccc3n(Cc3cccnc3)c2=O)CC1 (stereo not drawn) | 13.2% |
| COc1ccc(-c2cc(C(=O)NCc3ccco3)no2)cc1OC | -7.14% |
| O=c1c2c(ncn1Cc1ccccc1)nc1n2CCC1 | -8.18% |
| Cc1ccc(N(Cc2cc3ccccc3[nH]c2=O)C(=O)c2cccs2)cc1 | 4.02% |
| Cc1ccccc1NC(=O)c1ccc(COc2ccc3c(C)cc(=O)oc3c2)cc1 | 90.9% |
| COC(=O)c1ccc(CSc2ccccc2C)o1 | -112% (active) |
| O=[N+]([O-])c1ccccc1SNc1ccccn1 | -0.121% |
| CCOc1ccc(C(=O)Nc2cc(OC)ccc2OC)cc1 | -127% (active) |
| Cc1ccc(CNC(=O)COc2ccc3c(c2)CCC3)cc1 | -5.6% |
| COc1ccc(S(=O)(=O)N2CCC(C(=O)N3CCOCC3)CC2)cc1OC | -7.88% |
| COc1ccc2c(-c3ccccc3)cc(SCC(=O)N(C)C3CCS(=O)(=O)C3)nc2c1 (stereo not drawn) | 46.3% |
| Cc1ccc(-n2nc3cc(C)c(NC(=O)c4cccnc4)cc3n2)cc1 | 22.4% |

| SMILES | activity change (PNC), negative = inhibition |
| --- | --- |
| COc1ccc(Br)cc1CN(C)CC(=O)Nc1cc(Cl)cc(Cl)c1 | 5.92% |
| COC(=O)C(C)N(C#N)c1nc(C)nc(C)n1 (stereo not drawn) | 10.7% |
| CC1CCCN(CCOCCOc2ccccc2-c2ccccc2)C1 (stereo not drawn) | 40% |
| CCOc1ccc2[nH]c(=O)c(CN(Cc3nnnn3CCc3ccccc3)CC3CCCO3)cc2c1 (stereo not drawn) | -100% (active) |
| CC1CN(C(=O)c2ccccc2NS(=O)(=O)c2cccc([N+](=O)[O-])c2)CC(C)O1 (stereo not drawn) | 25.2% |
| COc1ccc(NC(=S)NCC2CCN(c3ccc(OC)cc3)C2)cc1 (stereo not drawn) | -116% (active) |
| Cc1ccc(S(=O)(=O)NC(C)C(=O)Nc2ccccc2C(=O)N2CCCC2)cc1 (stereo not drawn) | 12.1% |
| Cc1cccc(N2CCN(C(=O)c3ccccc3NC(=O)C3CCCCC3C(=O)O)CC2)c1 (stereo not drawn) | 0.826% |
| COc1ccc(-c2nc(CS(=O)CC(=O)NCc3ccccn3)c(C)o2)cc1 (stereo not drawn) | -19.8% |
| Nc1nc(NCCCN2CCOCC2)nc(Nc2ccccc2)c1[N+](=O)[O-] | -16.9% |
| CN(C)S(=O)(=O)c1ccc(N2CCCC2=O)c([N+](=O)[O-])c1 | 43.2% |
| COCCn1c(=O)[nH]c(=O)c2cc(C(=O)c3cc(OC)ccc3O)cnc21 | -8.95% |
| COc1ccc(C(=O)Nc2c(Cl)cc(Cl)cc2C(=O)N2CCC(C)CC2)cc1 | -10.7% |
| Cc1cc(Cl)ccc1NC(=S)NCCCN1CCCC1=O | 13% |
| CCC(C)(C)NC(=O)C(c1cccn1C)N(Cc1ccc(C)cc1)C(=O)Cn1nnc2ccccc21 (stereo not drawn) | 27.9% |
| CCOc1cccc(-n2nnnc2-c2ccc(OC)cc2)c1 | -83.5% (active) |
| COc1ccccc1N(C(=O)Cn1nnc2ccccc21)C(C(=O)NCc1ccco1)c1ccc(C)o1 (stereo not drawn) | 20.9% |
| COc1ccccc1-c1nnc(NC(=O)c2ccc3ncsc3c2)o1 | -121% (active) |
| O=S(=O)(NCCSc1ccccn1)c1ccc(Cl)cc1 | 47.1% |
| CC(C)CCN1C(=O)c2ccc(C(=O)Nc3cccc(S(N)(=O)=O)c3)cc2C1=O | -6.14% |
| CCOc1ccccc1NC(=O)Nc1cc(OC)ccc1OC | 48.5% |
| COC(=O)C1=C(C(=O)OC)C2(OC1c1ccc(Br)cc1)C(=O)c1ccccc1C2=O (stereo not drawn) | -100% (active) |
| Cn1c(=O)c(Sc2ccc(Cl)cc2)c(O)c2ccccc21 | -25.4% |
